From PubChem
A selection: hits, their analogues and other compounds. The true share with any hit is near 3.4%.
H9c2 protect: protects H9c2 cardiomyocytes from peroxide injury; protection from H2O2 cell death, % at 20 µM; H2O2 injury protection, ATPLite, 2 h; actives 0.63% (n = 360,000);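 active means compounds giving at least 50% protection of heart cells from peroxide-induced death in the single-dose screen, raw or plate-pattern-corrected value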
NR2F2 inh: inhibitors of human COUP-TFII (NR2F2). HEK293T NGFI-A luciferase reporter, luminescence. inhibition, % at 8.6 µM. actives 0.7% (n = 370,000). AID 686940;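 active means inhibition above a per-plate cutoff, mean inhibition of test wells between control levels plus 3 SD, cut at about 38% in these data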;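 further: cells cotransfected with COUP-TFII expression vector driving the NGFI-A reporter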
Gli-Sufu antag: blocks Gli-Sufu signaling in a luciferase reporter; Sufu-KO-LIGHT fibroblasts, Gli luciferase reporter luminescence; inhibition, % at 5 µM; actives 0.74% (n = 340,000);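 active means inhibition above about 55%, limit read from the data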
SMARCA2 activ: SMARCA2 function activation, primary screen | MG213 cells, MMTV-luciferase reporter, dexamethasone, overnight | activation, % at 9.1 µM | actives 1% (n = 370,000); in the data active means activation above about 7.8%
GAA850 FXN act: frataxin GAA850 promoter activation. HEK293 lucGAA850 FXN promoter luciferase reporter, 24 h; percent of 10 µM SAHA response. activation, % at 6 µM. actives 0.56% (n = 360,000). AID 540364;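 active means activation above the average of all compounds screened plus 3 SD, cutoff fixed separately per campaign, cut at about 7.5% in these data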
GalR3 antagonist: human GalR3 antagonism; O60755; HEK293 GalR3-CNG cAMP membrane potential fluorescence; galR3 body fused to GalR1 C-terminus; inhibition, % at 3 µM; actives 0.44% (n = 360,000); AID 651719;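 active means inhibition above the screen-wide average plus 3 SD, cut at about 13% in these data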;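 further: forskolin and galanin both at EC90 stimulate the cells; cAMP rise reported by CNG channel membrane potential dye signal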
Target sequence (O60755 1-299 limits assumed): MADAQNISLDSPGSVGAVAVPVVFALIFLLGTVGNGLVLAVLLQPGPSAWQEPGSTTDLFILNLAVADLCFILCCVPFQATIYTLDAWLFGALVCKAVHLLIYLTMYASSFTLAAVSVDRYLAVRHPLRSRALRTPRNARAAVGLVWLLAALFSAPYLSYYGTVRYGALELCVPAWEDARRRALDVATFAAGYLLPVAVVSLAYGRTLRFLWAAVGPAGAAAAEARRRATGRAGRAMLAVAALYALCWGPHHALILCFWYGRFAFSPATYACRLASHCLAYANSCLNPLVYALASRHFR
GalR3 antag conf: GalR3 (human) antagonism, confirmation; HEK293 GalR3 CNG cAMP biosensor, membrane potential fluorescence; galR3 fused to GalR1 carboxy tail; challenged with forskolin and galanin at EC90; shares compounds with GalR3 antagonist; AID 652245; inhibition, % at 3 µM; actives 59% (n = 1,600);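 active means inhibition above the primary screen's cutoff, the mean inhibition of all screened compounds plus 3 SD, cut at about 13% in these data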
CNG parental: acts as nonspecific agonist in parental HEK-CNG cells; shares compounds with GalR3 antagonist; activation, % at 3 µM; HEK293-CNG parental cells, cAMP membrane potential fluorescence; normalised: DMSO wells 0%, forskolin wells 100%; AID 652268; actives 10% (n = 1,600); in the data active means activation above about 1.3%
Numbers stand for hits; i = inactive; nt = no result shown.

SMILES	H9c2 protect	NR2F2 inh	Gli-Sufu antag	SMARCA2 activ	GAA850 FXN act	GalR3 antagonist	GalR3 antag conf	CNG parental
Cc1nc2sc(C(=O)c3ccccc3)c(N)c2c(C)c1C	i	i	i	i	i	13	i	i
CCCCCOc1ccc(C(=O)NCC(=O)NCC(=O)OCC)cc1	i	i	i	i	i	i	nt	nt
CC(C)N1CCN(Cc2ccc(Sc3nncn3C)o2)CC1CCO (centres undefined)	i	i	i	i	i	i	nt	nt
CC(C)OCC(O)CN1CCN(CCN2C(=O)c3cccc4cccc(c34)C2=O)CC1 (centres undefined)	i	i	i	i	i	i	nt	nt
COc1cc(/C=N\n2nnnc2N)ccc1OCc1ccc(F)cc1	i	i	i	i	i	20.7	24.9	i
O=C(Nc1ccc2c(c1)OCCO2)NC1CCCCC1	i	i	i	i	i	nt	i	i
COc1ccc2c(c1)OC(=O)CC2c1cc(OC)c(OC)c(OC)c1 (centres undefined)	i	i	i	i	i	13	i	i
COc1ccc(CC2(CO)CCN(Cc3cccc(OC)c3OC)CC2)cc1	i	i	i	i	i	26	i	2.1
COc1cc(-c2[nH]nc3c2C(c2ccoc2)C(C#N)=C(N)O3)cc(OC)c1OC (centres undefined)	i	i	i	i	i	18.5	i	i
CCCCC[C@H](O)/C=C/C1C(=O)C=C[C@H]1C/C=C\CCCC(=O)OC (some centres undefined)	i	i	i	i	8.2	64.3	80.0	i
COc1cc(/C=C2/NC(=O)N(Cc3ccccc3F)C2=O)cc(OC)c1O	i	i	i	i	i	i	nt	nt
c1ccc(COCCN2CCN(CCOCc3ccccc3)CC2)cc1	i	nt	i	nt	i	nt	nt	nt
CC[C@@H](NCCCn1cnc2c(SC)ncnc21)c1ccccc1	i	i	nt	i	i	i	nt	nt
COc1cccc(-c2nc(CN3CCN(C(=O)c4ccco4)CC3)c(C)o2)c1OC	i	i	nt	i	i	i	nt	nt
COc1ccc(SCC(=O)Nc2ccc(N3CCN(C)CC3)c(F)c2)cc1	i	i	i	i	i	i	nt	nt
O=C(/C=C/c1cccc([N+](=O)[O-])c1)Nn1c(-c2ccccc2F)nc2ccccc2c1=O	i	i	i	i	i	60.9	65.2	i
COc1cccc(CN(C)C(=O)c2[nH]c(C)c(C(C)=O)c2C)c1OC	i	i	i	i	i	i	nt	nt
Cc1cccc(C(=O)Nc2nnc(SCC(=O)Nc3ccc4c(c3)oc3ccccc34)s2)c1	i	i	i	i	i	i	nt	nt
CN(C)[C@@H]1CCN(c2cccc3c2S(=O)(=O)N2CC[C@H](C2)O3)C1	nt	i	nt	i	nt	nt	nt	nt
CCCCc1ccc(NC(=O)c2ccc(N(C)S(C)(=O)=O)cc2)cc1	i	i	i	i	i	36.0	115.4	i
COCO[C@@H]1CC(CO)=C[C@H]2OCO[C@H]21	nt	i	nt	nt	nt	nt	nt	nt
CC(C)(O)C#Cc1cccc(-c2nc(C(=O)NCCCN3CCOCC3)cc3c2[C@H](CCO)N(S(=O)C(C)(C)C)C3)c1 (some centres undefined)	i	i	nt	i	nt	i	nt	nt
CC(=O)NCCc1nc2ccccc2n1Cc1ccc(C)cc1	i	i	i	i	i	nt	i	i
COC(=O)N/N=C/c1cc(Cl)cc(Cl)c1OCc1ccccc1	i	i	i	i	i	i	nt	nt
Cc1ccc(Sc2sc(=O)n(C)c2S(=O)(=O)c2ccc(C)cc2)cc1	i	i	i	i	i	20.2	i	i
SMILES	H9c2 protect	NR2F2 inh	Gli-Sufu antag	SMARCA2 activ	GAA850 FXN act	GalR3 antagonist	GalR3 antag conf	CNG parental
CCCOc1cccc(C2C(C(=O)c3ccc(C)o3)=C(O)C(=O)N2c2nc(C)c(C(C)=O)s2)c1 (centres undefined)	i	i	i	i	i	27.8	13.3	i
O=C(CN(CCc1ccccc1)S(=O)(=O)c1ccc(Cl)cc1)N/N=C/c1ccc2c(c1)OCO2	i	i	i	i	i	13.2	i	1.9
CSCCCNC(=O)CN1C(=O)C2CCCCN2C(=O)c2ccccc21 (centres undefined)	nt	i	nt	i	nt	nt	nt	nt
CCc1nc2ccc(C(=O)Nc3ccc(OC)c(OC)c3)cn2c1N(CC)CCOC	i	i	nt	i	i	13	i	i
COc1cc(CCN(C(=O)c2cccc(S(C)(=O)=O)c2)C(CCc2ccccc2)c2nc3ccccc3[nH]2)cc(OC)c1 (centres undefined)	i	i	nt	i	nt	i	nt	nt
Cc1ccccc1NC(=O)N1CCCC1C(=O)NCc1cccs1 (centres undefined)	i	i	i	i	i	nt	i	i
COc1ccc(C2c3c(-c4cc(Cl)c(C)cc4O)n[nH]c3C(=O)N2Cc2cccnc2)cc1OC (centres undefined)	i	i	i	i	i	63.7	66.8	i
CCOc1ccc(-c2ccc(SCc3ccccn3)nn2)cc1	i	i	i	i	i	i	nt	nt
O=C(OCc1cnc(Cl)s1)c1cccc(Cl)c1Cl	i	i	i	i	i	i	nt	nt
C#Cc1ccc([C@@H]2C=C(C(=O)Nc3ccccc3)O[C@H](OCC)[C@H]2CCCO)cc1	i	i	i	i	i	nt	i	i
COc1cc(C)ccc1OCc1cc(C(=O)N2C[C@H]3CC[C@H]2C3)no1	i	i	i	i	i	i	nt	nt
CCOC(=O)CCc1cccc2c1CCC2=O	i	i	i	i	i	nt	i	i
COc1cc(C(=O)Nc2cccc(S(=O)(=O)N3CCCC3)c2)cc(OC)c1C	i	i	i	i	i	14.3	i	i
COc1ccc(-n2c(SCC(=O)Nc3ccc(S(=O)(=O)Nc4cc(C)nc(C)n4)cc3)nnc2-c2ccco2)cc1	nt	i	nt	i	nt	nt	nt	nt
N#Cc1ccc(CN2CCN(C(=O)CNC(=O)Cc3cccc4ccccc34)CC2)cc1	i	i	i	i	i	21.6	i	i
Cn1cc(-c2cccc(C(F)(F)F)c2)cc(C#N)c1=O	i	i	i	i	i	i	nt	nt
CC(=O)Nc1ccc(S(=O)(=O)Oc2ccc(N3C(=O)C4CCCCC4C3=O)cc2)cc1 (centres undefined)	i	i	i	i	i	42.0	38.9	i
Cc1nnc(NCc2ccccc2)c2ccccc12	i	i	i	i	i	i	nt	nt
CCOC(=O)c1c(C)c2c(n1C)CCC/C2=N\O	i	i	i	i	i	65.9	32.3	i
COc1cccc(C(=O)N2CCN(C(=O)c3cccc4ccccc34)CC2)c1OC	i	i	i	i	i	i	nt	nt
COc1ccccc1NC(=O)CCCc1nc(-c2ccc(OC)c(OC)c2)no1	i	i	i	i	i	23	16	i
CN(CCCNC(=O)c1cn(C)c2ccc(S(=O)(=O)N(C)C)cc2c1=O)c1ccccc1	i	i	i	i	i	20.3	i	i
N#Cc1cc2c(nc1SCC(=O)Nc1nccs1)CCCCC2	i	i	i	i	i	i	nt	nt
CCOc1ccc(-c2[nH]nc3c2C(c2cccnc2)C(C#N)=C(N)O3)cc1 (centres undefined)	i	i	i	i	i	15.9	i	i
